Only some compounds are listed: those with a hit (about 2.7% of all), similar ones and a draw of the others.
SENP6 inh: blocks the human protease SENP6; Q9GZR1; Recombinant SENP6 catalytic domain, aminoluciferin luminescence; inhibition, % at 10 µM; 1.8% of 330,000 active;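 active = inhibition above about 50% at the single tested dose, limit read from the data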
SENP8 block-1: blocks the human protease SENP8 | purified SENP8, Z-RLRGG-aminoluciferin cleavage, luminescence | 1.2% of 330,000 active | inhibition, % at 10 µM | Q96LD8; in the data active = inhibition above about 50%
Target sequence (Q96LD8 whole entry, looked up): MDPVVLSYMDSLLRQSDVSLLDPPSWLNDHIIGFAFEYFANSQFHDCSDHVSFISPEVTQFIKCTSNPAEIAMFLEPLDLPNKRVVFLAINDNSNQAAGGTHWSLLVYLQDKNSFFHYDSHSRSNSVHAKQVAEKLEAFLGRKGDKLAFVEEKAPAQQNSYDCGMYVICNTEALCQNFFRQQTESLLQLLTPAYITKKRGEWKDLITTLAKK
HSP90 inh: inhibitors of HSP90 luciferase refolding in rabbit reticulocyte lysate | luciferase refolding luminescence, 3 h | AID 1789 | inhibition, % at 5.6 µM | 0.91% of 290,000 active;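 active = inhibition above the screen-wide mean plus 3 SD, computed separately per campaign, cut at about 16% in these data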;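 note: inhibitors lower the luminescence because luciferase stays unfolded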
SENP8 block-2: inhibitors of human SENP8 protease. recombinant SENP8, Nedd8 substrate fluorescence. inhibition, % at 20 µM. 0.64% of 360,000 active. AID 602440; in the data active = inhibition mostly above about 40%, no sharp cut-off; inactive = mostly below about 27%
SENP7 inh: inhibitors of human SENP7 protease; AID 434973; inhibition, % at 5 µM; recombinant SENP7, Z-RLRGG-aminoluciferin luminescence, 40 min; Q9BQF6; 1.5% of 330,000 active;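 active = inhibition above about 50% at the single test dose, limit read from the data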
Target sequence (Q9BQF6 706-1050 limits assumed): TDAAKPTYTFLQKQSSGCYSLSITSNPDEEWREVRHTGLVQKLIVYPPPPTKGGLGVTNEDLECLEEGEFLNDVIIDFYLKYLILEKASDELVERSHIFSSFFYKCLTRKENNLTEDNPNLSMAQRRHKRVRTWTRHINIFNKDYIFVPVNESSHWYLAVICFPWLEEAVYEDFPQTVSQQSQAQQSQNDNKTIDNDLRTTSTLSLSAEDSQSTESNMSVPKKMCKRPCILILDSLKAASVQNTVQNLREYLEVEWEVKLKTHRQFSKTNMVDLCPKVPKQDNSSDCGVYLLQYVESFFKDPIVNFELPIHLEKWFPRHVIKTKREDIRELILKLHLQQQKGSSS
SENP8 inh conf: confirmation of human SENP8 protease inhibitors. AID 624319. shares compounds with SENP8 block-2. purified SENP8, Nedd8-AMC/pro-Nedd8 cleavage fluorescence, 30 min. inhibition, % at 25 µM. 15% of 1,400 active; in the data active = inhibition mostly above about 39%, no sharp cut-off; inactive = mostly below about 34%
Each line names hits and unclear results; the compound was inactive in the other large screens (follow-up assays come after a bar, where shown); ! = not confirmed by another sample.

COc1cc(OC)c(C=CC(=O)c2ccccc2O)c(OC)c1	SENP8 block-2 42.2 (no result: SENP6 inh, SENP8 block-1, HSP90 inh, SENP7 inh) | SENP8 inh conf inactive
COc1ccc(-c2csc(NC(=S)NC(=O)/C=C/c3ccco3)n2)cc1Br	SENP8 block-2 43 | SENP8 inh conf inactive
Nc1nc(CSCc2ccccc2)nc(N2CCOCC2)n1	none
CC(=O)Nc1cc2c(cc1Br)OCCO2	SENP8 block-2 47 | SENP8 inh conf inactive
Cc1ccc(N=Nc2c(C)[nH]n(-c3ccccc3)c2=O)cc1Br	none
COc1ccc2c(CCNC(=O)/C=C/c3ccc(OC)c(OC)c3)c[nH]c2c1	none
Cc1cc(=O)n(-c2ccc3ccccc3n2)[nH]1	SENP8 block-2 47 | SENP8 inh conf inactive
CC[C@@H]1CN(C)[C@H]2Cc3c([nH]c4ccccc34)C(=O)C[C@@H]1[C@@H]2C(=O)OC	none (no result: HSP90 inh)
COc1ccc(CCNC(=O)c2ccc(CNS(=O)(=O)c3ccccc3)cc2)cc1OC	none
Cn1cnnc1SCC(=O)Nc1ccc(F)cc1	none
COc1ccccc1C(=O)N1CCN(S(=O)(=O)c2ccccc2)CC1	SENP8 block-2 46 | SENP8 inh conf inactive
COc1cc(NC(=S)Nc2ccccn2)cc(OC)c1	none
Cc1ccc(C(=O)N/C(=C/c2ccc(-c3cccc([N+](=O)[O-])c3)o2)C(=O)NC(C)C)cc1	SENP8 block-2 47 | SENP8 inh conf inactive
CC(C)NC(=O)c1ccc(CN2CCc3ccccc3C2)cc1	SENP8 block-2 44 | SENP8 inh conf inactive
Cc1[nH][nH]c(=O)c1C(c1c(C)[nH][nH]c1=O)c1cn(Cc2ccc(F)cc2)c2ccccc12	SENP8 block-2 77 (no result: SENP6 inh, SENP8 block-1, SENP7 inh) | SENP8 inh conf 73
c1cc2c3c(cccc3c1)C(N1CCN(C3=Nc4cccc5cccc3c45)CC1)=N2	none (no result: SENP6 inh, SENP8 block-1, SENP8 block-2, SENP7 inh)
O=S(=O)(c1ccccc1)N1CCN(C2CCCCCCC2)CC1	SENP8 block-2 41 | SENP8 inh conf inactive
Cc1ccc(C(=O)NCC(=O)OCC(=O)N(CC(C)C)c2c(N)n(Cc3ccccc3)c(=O)[nH]c2=O)cc1	SENP8 block-2 31.9 (no result: HSP90 inh) | SENP8 inh conf inactive
c1ccc2c(c1)Cn1nnnc1-2	none
CCCCNc1c(-c2cccc(SC(C)CC)c2)nc2ccc(Cl)cn12 (configuration not stated)	none (no result: HSP90 inh)
COc1ccc2c(c1OC)C(=O)OC2N1C(=O)CC[C@H]1C(=O)Nc1ccc2c(c1)OCO2 (some centres not stated)	SENP8 block-2 44.2 | SENP8 inh conf inactive
CCOc1ccc(S(=O)(=O)N2CCCC2)c2ccccc12	none (no result: SENP6 inh, SENP8 block-1, HSP90 inh, SENP7 inh)
Cc1nc(SCC(=O)O)c2oc3ccccc3c2n1	SENP8 block-2 47 | SENP8 inh conf inactive
COc1cc(N(C(C)=O)c2ccc(O)cc2)c2ncccc2c1	none (no result: SENP6 inh, SENP8 block-1, HSP90 inh, SENP7 inh)
CCOC(=O)N1CCN(C(=O)c2ccc3nc(N4CCC(C)CC4)sc3c2)CC1	none
O=C(C[n+]1cc(-c2ccccc2)n2c1CCCCC2)c1ccc(Br)cc1	SENP8 block-2 45.5 | SENP8 inh conf inactive
Cc1cc(C)n(-c2ccc(C(=O)N3CCN(S(=O)(=O)c4ccc(Br)cc4Cl)CC3)cc2)n1	SENP8 block-2 42 (no result: SENP6 inh, SENP8 block-1, HSP90 inh, SENP7 inh) | SENP8 inh conf inactive
COc1ccccc1OCCCCN1CCN(c2ccccc2OC)CC1	SENP8 block-2 48 | SENP8 inh conf inactive
COc1ccc(NC(=O)CN(C)C(=O)Cc2ccc3c(c2)OCCO3)cc1	none (no result: HSP90 inh)
Cn1c(=O)c(Nc2ccc(O)cc2)c2c3c(cccc31)C(=O)c1ccccc1-2	SENP8 block-2 45 | SENP8 inh conf inactive
O=C(O)c1ccc(-c2nc(-c3ccc(Cl)cc3)cs2)cc1	none (no result: SENP6 inh, SENP8 block-1, SENP7 inh)
O=C(c1ccc2nc(N3CCOCC3)sc2c1)N1CCC(Cc2ccccc2)CC1	none
Cc1cc(/C=C2/NC(=O)N(c3ccccc3)C2=O)c(C)n1-c1cccnc1	none
O=C(Nc1cccc(Cl)c1N1CCCCC1)c1ccc2c(c1)OCCO2	none
CCC(=O)Nc1cccc(-c2nc3ccccc3o2)c1	none
O=C(NCC(c1cccnc1)N1CCOCC1)c1cccs1 (configuration not stated)	none
Cc1ccn2c(=O)nc(SCC(=O)c3ccc(Cl)cc3)nc2c1	none (no result: HSP90 inh)
COc1cccc(C2c3[nH]c4ccccc4c3C[C@H]3C(=O)N(c4ccccc4C(=O)NCCCN4CCOCC4)C(=O)N23)c1 (some centres not stated)	SENP8 block-2 51 | SENP8 inh conf inactive
COC(=O)Cc1c(C)[nH]n(-c2cc(Cl)cc(Cl)c2)c1=O	SENP8 block-2 58.6 | SENP8 inh conf inactive
CS(=O)(=O)c1cccc(NC(=O)CSc2nnc3n2CCCCC3)c1	none (no result: HSP90 inh)
S=C1c2ccccc2CN1c1ccccc1	none
CC1=NN(c2ccc(C)cc2C)C(=O)C1C(c1cccc(O)c1)C1C(=O)N(c2ccc(C)cc2C)N=C1C (configuration not stated)	SENP8 block-2 60 | SENP8 inh conf 44
COc1ccc2cc(C(=O)NCc3ccco3)c(=O)oc2c1	none
O=C(Cc1cc(=O)[nH][nH]1)N/N=C/c1c(Cl)cccc1Cl	SENP8 block-2 44! | SENP8 inh conf inactive
CCOc1cc(CNc2ccc(OC)cc2)cc(Br)c1OCC(=O)NC(C)(C)C	SENP8 block-2 47 | SENP8 inh conf inactive
N#C/C(=C\c1ccc(-c2ccc(C(=O)O)cc2)o1)C(=O)Nc1ccc(F)cc1	none (no result: SENP6 inh, SENP8 block-1, SENP7 inh)
CC(C)(C)NS(=O)(=O)c1ccc(Oc2ncc(C(F)(F)F)cc2Cl)cc1	SENP8 block-2 40 | SENP8 inh conf inactive
COCCNC(=S)N/N=C/c1ccc([N+](=O)[O-])cc1	SENP8 block-2 43 | SENP8 inh conf inactive
O=S(=O)(c1ccc(Cl)cc1)N1CCNCC1	none
COc1ccc(-c2csc(COC(=O)C(C)(C)C)n2)cc1	none
COc1cc(SC#N)ccc1N=Cc1c(C)[nH]n(-c2ccc(Cl)cc2)c1=O	SENP8 block-2 61 | SENP8 inh conf inactive
CCOC(=O)C1=C(C)NC(=O)NC1c1ccsc1 (configuration not stated)	none

Assay outcomes from PubChem.
